Source: PubChem BioAssay (NCI)
The panel holds about 83,000 compounds, 20% with a hit somewhere; the sample as a whole holds those more often.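 Cells were grown in 96-well plates and exposed to the test compound at a single concentration for 48 hours; results are reported as percent growth, with values below 10 considered active.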 Values without a mark were called inactive.

The compounds below were run on MDA-MB-468 breast (assay: NCI-60 one-dose screen, 48 h (100 = growth as untreated, 0 = no growth, -100 = all killed)). Details: 10 µM unless noted.
With `CCOC(=O)c1sc2ncc(-c3ccc(OC)cc3)n2c1C` the growth was 103%. Work on `C#C[C@]1(O)CC[C@H]2[C@@H]3CC=C4c5sc(C6CCOCC6)nc5CC[C@]4(C)[C@H]3CC[C@@]21C` yielded a growth of 68.5%. Compound `N=C(N)/N=C(\CCc1nc2ccccc2[nH]1)c1nc2ccccc2[nH]1` has a growth of 109%.
